Data reported in ChEMBL document CHEMBL3988442, “University of Dundee, Small-Polar-MMV Screening Library” (2021).
For some of these results: Measured potencies and affinities stand elsewhere.

Tests used:
Set-up in all cases: scale not given: direction of the effect not stated beside the values
[1] = target: Protein translocase subunit SecA (Escherichia coli (strain K12)) (UniProt P10408); experiment: Assay to Identify E. coli SecA ATPase Inhibitors; format: functional; settings: 30 µM
[2] = target: T1, Ubiquitin-activating enzyme e1, putative (Leishmania donovani (strain BPK282A1)) (UniProt E9BSI1); experiment: Leishmania donovani Ubiquitin Activating Enzyme (LdE1); format: functional; settings: 30 µM
T1 sequence (whole entry): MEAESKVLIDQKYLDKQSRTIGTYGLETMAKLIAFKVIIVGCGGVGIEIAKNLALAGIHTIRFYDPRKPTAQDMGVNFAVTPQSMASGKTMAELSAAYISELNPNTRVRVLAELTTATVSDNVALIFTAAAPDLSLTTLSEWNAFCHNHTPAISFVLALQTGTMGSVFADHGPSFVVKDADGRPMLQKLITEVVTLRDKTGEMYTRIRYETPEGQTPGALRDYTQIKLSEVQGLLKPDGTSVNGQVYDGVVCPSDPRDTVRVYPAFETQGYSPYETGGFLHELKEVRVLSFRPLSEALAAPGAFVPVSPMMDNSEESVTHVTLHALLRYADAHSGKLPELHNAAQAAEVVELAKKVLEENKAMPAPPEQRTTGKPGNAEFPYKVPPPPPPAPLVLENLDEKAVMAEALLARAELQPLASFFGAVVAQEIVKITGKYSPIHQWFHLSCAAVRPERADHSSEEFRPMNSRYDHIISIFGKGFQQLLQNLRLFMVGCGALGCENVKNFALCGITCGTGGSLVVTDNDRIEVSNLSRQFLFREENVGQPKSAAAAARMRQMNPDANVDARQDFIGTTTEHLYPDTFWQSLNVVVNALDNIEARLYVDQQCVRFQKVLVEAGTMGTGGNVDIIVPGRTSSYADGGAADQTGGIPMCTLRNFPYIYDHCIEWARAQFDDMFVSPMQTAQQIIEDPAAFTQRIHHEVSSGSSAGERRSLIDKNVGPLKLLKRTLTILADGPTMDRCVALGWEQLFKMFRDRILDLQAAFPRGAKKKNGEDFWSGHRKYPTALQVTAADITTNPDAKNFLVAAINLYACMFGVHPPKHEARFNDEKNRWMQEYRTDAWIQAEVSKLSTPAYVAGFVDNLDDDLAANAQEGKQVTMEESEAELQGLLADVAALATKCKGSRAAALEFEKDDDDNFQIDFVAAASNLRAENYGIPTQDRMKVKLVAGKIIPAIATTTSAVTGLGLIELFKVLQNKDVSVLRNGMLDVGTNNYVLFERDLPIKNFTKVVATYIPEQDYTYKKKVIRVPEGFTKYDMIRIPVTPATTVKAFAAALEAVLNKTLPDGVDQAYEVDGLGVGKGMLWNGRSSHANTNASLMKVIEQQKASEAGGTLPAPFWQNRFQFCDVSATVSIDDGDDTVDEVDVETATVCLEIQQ

[3] = target: T2, Aspartate--tRNA(Asp/Asn) ligase (Mycobacterium tuberculosis (strain ATCC 25618 / H37Rv)) (UniProt P9WFW3); experiment: Assay for Asp RNA synthetase-1 from Mycobacterium tuberculosis; format: functional; settings: 30 µM; also: in the data most compounds retested in dose-response had high values
T2 sequence (whole entry): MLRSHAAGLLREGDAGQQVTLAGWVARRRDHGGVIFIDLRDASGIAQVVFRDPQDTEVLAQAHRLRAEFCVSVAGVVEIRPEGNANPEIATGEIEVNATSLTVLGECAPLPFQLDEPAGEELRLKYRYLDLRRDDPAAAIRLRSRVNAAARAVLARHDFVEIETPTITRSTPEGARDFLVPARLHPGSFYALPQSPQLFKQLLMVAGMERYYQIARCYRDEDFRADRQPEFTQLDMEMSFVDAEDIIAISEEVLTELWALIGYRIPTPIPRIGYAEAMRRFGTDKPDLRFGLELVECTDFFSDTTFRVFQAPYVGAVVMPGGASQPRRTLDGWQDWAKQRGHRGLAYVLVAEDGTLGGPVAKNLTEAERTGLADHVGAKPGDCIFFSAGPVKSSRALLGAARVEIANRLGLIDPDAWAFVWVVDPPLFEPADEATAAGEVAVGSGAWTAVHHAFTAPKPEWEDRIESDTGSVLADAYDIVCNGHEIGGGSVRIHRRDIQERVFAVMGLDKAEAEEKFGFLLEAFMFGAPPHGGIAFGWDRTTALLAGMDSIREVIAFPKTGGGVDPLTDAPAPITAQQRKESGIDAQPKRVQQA

[4] = target: AMP-activated protein kinase, AMPK (Homo sapiens) (UniProt P54646+O43741+P54619+Q9UGJ0+Q9Y478+Q13131+Q9UGI9); experiment: AMP-dependent Kinase enzyme assay. An in vitro enzyme assay that detects ADP turnover that is directly proportional to AMPK activity. This uses naive AMPK that is activated during the assay with MK-8722; format: functional; settings: 30 µM
[5] = target: Sialic acid-binding Ig-like lectin 9 (Homo sapiens) (UniProt Q9Y336); experiment: Hs-Siglec9 ALPHAscreen SOP 20170721; settings: 10 µM
Chain of Sialic acid-binding Ig-like lectin 9 (Homo sapiens) (Q9Y336 whole entry): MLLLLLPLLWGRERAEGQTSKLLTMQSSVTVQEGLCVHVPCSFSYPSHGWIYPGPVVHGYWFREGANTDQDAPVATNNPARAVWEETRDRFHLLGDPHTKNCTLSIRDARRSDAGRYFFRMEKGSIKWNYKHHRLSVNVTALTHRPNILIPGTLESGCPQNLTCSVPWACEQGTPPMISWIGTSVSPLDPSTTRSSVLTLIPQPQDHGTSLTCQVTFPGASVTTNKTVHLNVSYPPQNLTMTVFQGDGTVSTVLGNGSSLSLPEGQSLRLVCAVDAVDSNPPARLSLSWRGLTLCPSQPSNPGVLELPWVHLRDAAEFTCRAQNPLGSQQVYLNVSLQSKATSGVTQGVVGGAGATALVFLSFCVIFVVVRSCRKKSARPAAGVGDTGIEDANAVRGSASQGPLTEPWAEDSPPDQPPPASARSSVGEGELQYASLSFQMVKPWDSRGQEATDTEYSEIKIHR

Trypanosoma cruzi = experiment: Trypanosoma cruzi phosphomannomutase and mannose-1-phosphate guanylyltransferase assay; format: functional; settings: 10 µM
[6] = target: T3, Arginase-2, mitochondrial (Homo sapiens) (UniProt P78540); experiment: in vitro enzyme assay to detect the production of urea directly proportional to the activity of Arginase II; format: functional; settings: 33.3 µM; also: in the data most compounds retested in dose-response had high values
T3 sequence (whole entry): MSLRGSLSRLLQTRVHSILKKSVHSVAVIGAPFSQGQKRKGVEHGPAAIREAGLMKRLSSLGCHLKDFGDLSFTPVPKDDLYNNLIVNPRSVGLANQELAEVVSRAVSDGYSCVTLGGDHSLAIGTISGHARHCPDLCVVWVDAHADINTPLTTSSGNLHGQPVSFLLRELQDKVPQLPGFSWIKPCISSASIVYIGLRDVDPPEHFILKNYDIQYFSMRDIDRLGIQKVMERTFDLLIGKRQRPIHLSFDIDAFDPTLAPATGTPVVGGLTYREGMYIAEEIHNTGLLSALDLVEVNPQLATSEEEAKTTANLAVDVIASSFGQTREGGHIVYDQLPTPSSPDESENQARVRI

[7] = target: T4, Proteasome subunit beta (Trypanosoma cruzi) (UniProt O96673); experiment: Trypanosoma cruzi proteasome chymotrypsin-like activity (TcProtChymo) assay.; also: in the data most compounds retested in dose-response had high values; format: functional; settings: 9.37 µM
T4 sequence (whole entry): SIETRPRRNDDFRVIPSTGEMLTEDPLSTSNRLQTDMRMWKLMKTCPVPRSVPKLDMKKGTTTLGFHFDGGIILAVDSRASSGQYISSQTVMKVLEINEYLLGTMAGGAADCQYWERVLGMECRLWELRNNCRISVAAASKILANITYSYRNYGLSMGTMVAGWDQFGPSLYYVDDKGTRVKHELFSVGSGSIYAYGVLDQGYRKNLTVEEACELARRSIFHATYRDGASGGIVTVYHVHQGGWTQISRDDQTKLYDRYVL

Homo sapiens = species on record: Homo sapiens; experiment: To identify inhibition of the IFN signalling (Jak-Stat) pathway via expression of an eGFP reporter gene under the control of an IFN-stimulated response element (ISRE) containing MxA promoter.; format: functional; settings: 30 µM
[8] = target: Shiga toxin 2 (Escherichia coli O157:H7) (UniProt P09385+P09386); experiment: E. coli 0.157:H7 Shiga Toxin SOP - stx2 screening assay; format: functional; settings: 30 µM
[9] = target: T5, Tyrosyl-tRNA synthetase, putative (Trypanosoma cruzi (strain CL Brener)) (UniProt Q4DSP6); experiment: Trypanosoma cruzi tyrosyl tRNA synthetase (TcYRS) _High Tyrosine SOP; format: functional; settings: 30 µM; also: in the data most compounds retested in dose-response had high values
T5 sequence (whole entry): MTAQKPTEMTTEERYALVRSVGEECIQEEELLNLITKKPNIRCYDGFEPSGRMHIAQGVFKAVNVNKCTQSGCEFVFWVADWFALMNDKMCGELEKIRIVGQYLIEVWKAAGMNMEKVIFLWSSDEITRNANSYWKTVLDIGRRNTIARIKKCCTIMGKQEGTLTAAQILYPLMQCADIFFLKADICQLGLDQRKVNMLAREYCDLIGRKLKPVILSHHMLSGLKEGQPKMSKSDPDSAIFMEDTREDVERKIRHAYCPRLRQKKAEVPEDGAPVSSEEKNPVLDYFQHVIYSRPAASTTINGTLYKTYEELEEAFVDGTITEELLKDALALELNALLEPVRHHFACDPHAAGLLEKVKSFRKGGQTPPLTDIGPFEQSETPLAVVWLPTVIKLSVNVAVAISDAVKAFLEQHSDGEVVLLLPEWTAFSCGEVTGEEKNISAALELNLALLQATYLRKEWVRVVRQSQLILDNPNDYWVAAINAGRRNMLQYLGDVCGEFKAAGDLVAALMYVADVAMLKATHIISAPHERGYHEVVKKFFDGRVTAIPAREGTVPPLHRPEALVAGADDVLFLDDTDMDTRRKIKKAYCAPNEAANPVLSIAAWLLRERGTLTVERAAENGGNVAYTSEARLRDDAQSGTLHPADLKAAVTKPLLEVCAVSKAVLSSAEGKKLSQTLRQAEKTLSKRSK

[10] = target: T5, Tyrosyl-tRNA synthetase, putative (Trypanosoma cruzi (strain CL Brener)); experiment: Trypanosoma cruzi tyrosyl tRNA synthetase (TcYRS) SOP; format: functional; settings: 30 µM
[11] = target: Chromo domain-containing protein 1 (Saccharomyces cerevisiae (strain ATCC 204508 / S288c) (Baker's yeast)) (UniProt P32657); experiment: ScCHD-1 Enzyme Inhibition Assay; format: functional; settings: 30 µM; also: in the data most compounds retested in dose-response had high values
Chain of Chromo domain-containing protein 1 (Saccharomyces cerevisiae (strain ATCC 204508 / S288c) (Baker's yeast)) (P32657 whole entry, the tested form may be a part): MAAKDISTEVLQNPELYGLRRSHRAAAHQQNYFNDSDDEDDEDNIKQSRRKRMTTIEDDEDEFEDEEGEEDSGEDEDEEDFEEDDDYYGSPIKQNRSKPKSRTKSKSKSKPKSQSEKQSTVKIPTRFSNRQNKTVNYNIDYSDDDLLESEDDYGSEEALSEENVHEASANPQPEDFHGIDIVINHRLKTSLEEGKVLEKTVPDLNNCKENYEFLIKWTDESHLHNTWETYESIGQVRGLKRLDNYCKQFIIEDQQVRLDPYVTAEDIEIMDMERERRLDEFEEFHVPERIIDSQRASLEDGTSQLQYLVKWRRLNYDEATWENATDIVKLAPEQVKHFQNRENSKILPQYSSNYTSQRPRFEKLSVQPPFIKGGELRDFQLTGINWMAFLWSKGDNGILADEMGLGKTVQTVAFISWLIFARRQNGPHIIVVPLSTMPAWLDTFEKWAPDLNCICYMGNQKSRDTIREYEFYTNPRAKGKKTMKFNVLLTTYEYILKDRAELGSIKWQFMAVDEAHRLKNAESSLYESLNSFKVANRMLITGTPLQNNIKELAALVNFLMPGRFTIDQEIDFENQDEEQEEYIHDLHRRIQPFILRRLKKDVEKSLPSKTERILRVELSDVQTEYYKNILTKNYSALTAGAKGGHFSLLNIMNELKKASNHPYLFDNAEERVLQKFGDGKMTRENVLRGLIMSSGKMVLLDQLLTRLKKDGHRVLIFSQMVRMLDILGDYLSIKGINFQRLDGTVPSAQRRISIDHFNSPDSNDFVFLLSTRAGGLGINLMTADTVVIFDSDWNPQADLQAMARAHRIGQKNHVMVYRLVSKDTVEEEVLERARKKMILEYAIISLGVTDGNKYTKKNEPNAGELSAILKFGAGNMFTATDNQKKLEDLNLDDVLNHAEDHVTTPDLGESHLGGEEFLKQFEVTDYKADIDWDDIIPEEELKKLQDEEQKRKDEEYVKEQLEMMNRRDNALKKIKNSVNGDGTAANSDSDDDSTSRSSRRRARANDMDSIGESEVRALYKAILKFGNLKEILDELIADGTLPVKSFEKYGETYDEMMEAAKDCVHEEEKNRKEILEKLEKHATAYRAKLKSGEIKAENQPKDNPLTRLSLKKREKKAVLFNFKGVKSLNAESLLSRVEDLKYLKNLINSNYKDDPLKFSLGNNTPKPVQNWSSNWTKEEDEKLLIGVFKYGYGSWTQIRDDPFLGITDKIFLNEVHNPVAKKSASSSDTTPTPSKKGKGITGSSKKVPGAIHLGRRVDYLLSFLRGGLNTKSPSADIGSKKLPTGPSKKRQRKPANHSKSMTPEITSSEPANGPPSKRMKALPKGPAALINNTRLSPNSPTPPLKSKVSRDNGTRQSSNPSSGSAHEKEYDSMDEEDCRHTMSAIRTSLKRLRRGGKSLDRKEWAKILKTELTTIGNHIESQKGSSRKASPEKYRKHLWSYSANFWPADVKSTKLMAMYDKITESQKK

Chain of Protein translocase subunit SecA (Escherichia coli (strain K12)) (P10408 whole entry): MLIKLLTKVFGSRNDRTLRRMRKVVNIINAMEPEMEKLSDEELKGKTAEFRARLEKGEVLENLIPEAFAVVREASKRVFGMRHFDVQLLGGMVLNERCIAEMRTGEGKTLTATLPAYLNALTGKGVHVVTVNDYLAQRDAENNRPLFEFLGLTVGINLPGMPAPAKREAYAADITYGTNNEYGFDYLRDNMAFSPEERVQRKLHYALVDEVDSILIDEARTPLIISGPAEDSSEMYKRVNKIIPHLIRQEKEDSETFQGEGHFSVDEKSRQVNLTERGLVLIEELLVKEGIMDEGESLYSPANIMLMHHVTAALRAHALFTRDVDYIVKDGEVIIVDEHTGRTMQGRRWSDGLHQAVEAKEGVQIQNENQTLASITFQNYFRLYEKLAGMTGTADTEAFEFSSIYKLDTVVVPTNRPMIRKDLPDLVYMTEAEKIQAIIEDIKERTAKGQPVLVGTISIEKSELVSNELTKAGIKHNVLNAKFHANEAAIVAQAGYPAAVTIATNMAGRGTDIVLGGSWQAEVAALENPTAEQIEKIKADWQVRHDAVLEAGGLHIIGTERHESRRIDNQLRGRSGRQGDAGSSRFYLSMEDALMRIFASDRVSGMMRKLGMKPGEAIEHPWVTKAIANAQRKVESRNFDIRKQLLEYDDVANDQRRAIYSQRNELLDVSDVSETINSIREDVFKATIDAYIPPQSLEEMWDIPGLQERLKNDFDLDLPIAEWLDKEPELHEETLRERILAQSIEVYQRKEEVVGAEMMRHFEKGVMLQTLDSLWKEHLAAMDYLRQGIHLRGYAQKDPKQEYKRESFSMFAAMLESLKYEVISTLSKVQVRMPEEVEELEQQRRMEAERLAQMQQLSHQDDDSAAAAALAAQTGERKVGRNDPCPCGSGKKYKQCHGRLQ

| Compound | Percent Effect [1] | Percent Effect [2] | Percent Effect [3] | Percent Effect [4] | Percent Effect [5] | Percent Effect (Trypanosoma cruzi) | Percent Effect [6] | Percent Effect [7] | Percent Effect (Homo sapiens) | Percent Effect [8] | Percent Effect [9] | Percent Effect [10] | Percent Effect [11] |
| --- | --- | --- | --- | --- | --- | --- | --- | --- | --- | --- | --- | --- | --- |
| Cc1csc(CN2CCC[C@]3(C[C@H](Oc4ccccn4)CO3)C2)n1 | 0.108% | 16.4% | 2.42% | -0.448% | 1.76% | 3.57% | 2.4% | 3.85% | 21.9% | -19.3% | 3.12% | 21% | -4.03% |
| CO[C@@H]1CC[C@H]2[C@H]1OCCN2CC1CCOCC1 | -7.48% | 13.5% | -1.82% | -2.63% | 10.8% | 3.91% | 3.33% | 8.88% | 1.72% | 9.96% | 4.95% | 13.4% | -4.03% |
| COc1c(Br)cc(Br)cc1CNC(C)Cn1cccn1 (configuration not stated) | -4.9% | 23.4% | 2.09% | 5.26% | -2.65% | -10.9% | -3.56% | 1.01% | 35.9% | 15.4% | 4.85% | 9.76% | -8.37% |
| COC[C@]12COC[C@H]1CN(Cc1cccnc1OC)C2 | -3.99% | 9.33% | -1.36% | 1.98% | 1.86% | -4.32% | -8.63% | 18.7% | -3.88% | -17.2% | 7.41% | 5.13% | -3.25% |
